# Measurements: PubChem BioAssay (NCATS)
# Records with an inconclusive call do not appear. A call without a number means that no potency is given here. Calls of active or inactive are those of the source. Unless noted, calls come from the whole dose curve; as a rule, active = well fitted curve in the direction sought with a large enough effect; inconclusive = small, poorly fitted or top-dose-only effect, or another doubt; inactive = no such curve, though single readings can be large; an effect the other way counts as inactive or inconclusive.
# How the values were obtained:
# [1] = qHTS Assay for Identification of Small Molecule Inducers of Hypoxia Response (AID 2120; active = well fitted curve in the direction sought with a large enough effect in the signal ratio, with a control signal flat, not every such curve was filed as active; the % refers to the signal ratio)
# In short: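 Reporter induction read as the CCF4 blue/green (460nm/530nm) emission ratio after 2.5 h dye loading at room temperature. ME-180 HRE-beta-lactamase cells received titrated compounds for 17 h at 37 degrees Celsius; AC50 values derived.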
# [2] = target: Ferritin light chain (Equus caballus) (UniProt P02791); assay: qHTS Validation Assay for Identification of Novel General Anesthetics (AID 2323); note: series mostly up to about 77 µM
# Ferritin light chain (Equus caballus), sequence (P02791 2-175 limits assumed): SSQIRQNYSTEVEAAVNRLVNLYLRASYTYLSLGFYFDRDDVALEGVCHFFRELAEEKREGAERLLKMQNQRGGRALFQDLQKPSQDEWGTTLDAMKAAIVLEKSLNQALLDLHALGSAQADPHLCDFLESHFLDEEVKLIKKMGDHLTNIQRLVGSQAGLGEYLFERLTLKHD
# In short: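 10 uM horse-spleen apoferritin + 1-AMA (50% saturated, PBS); cpd pin-transferred, 10 min RT. Ex 380/Em 535 nm endpoint. Activity normalized between free 1-AMA and 1-AMA/apoferritin; 4-parameter Hill fit of concentration-response.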
# [3] = target: ATP-dependent DNA helicase Q1 (Homo sapiens) (UniProt P46063); assay: qHTS Validation Assay for Inhibitors of RecQ-Like Dna Helicase 1 (RECQ1) (AID 2353)
# ATP-dependent DNA helicase Q1 (Homo sapiens), sequence (P46063 whole entry, looked up): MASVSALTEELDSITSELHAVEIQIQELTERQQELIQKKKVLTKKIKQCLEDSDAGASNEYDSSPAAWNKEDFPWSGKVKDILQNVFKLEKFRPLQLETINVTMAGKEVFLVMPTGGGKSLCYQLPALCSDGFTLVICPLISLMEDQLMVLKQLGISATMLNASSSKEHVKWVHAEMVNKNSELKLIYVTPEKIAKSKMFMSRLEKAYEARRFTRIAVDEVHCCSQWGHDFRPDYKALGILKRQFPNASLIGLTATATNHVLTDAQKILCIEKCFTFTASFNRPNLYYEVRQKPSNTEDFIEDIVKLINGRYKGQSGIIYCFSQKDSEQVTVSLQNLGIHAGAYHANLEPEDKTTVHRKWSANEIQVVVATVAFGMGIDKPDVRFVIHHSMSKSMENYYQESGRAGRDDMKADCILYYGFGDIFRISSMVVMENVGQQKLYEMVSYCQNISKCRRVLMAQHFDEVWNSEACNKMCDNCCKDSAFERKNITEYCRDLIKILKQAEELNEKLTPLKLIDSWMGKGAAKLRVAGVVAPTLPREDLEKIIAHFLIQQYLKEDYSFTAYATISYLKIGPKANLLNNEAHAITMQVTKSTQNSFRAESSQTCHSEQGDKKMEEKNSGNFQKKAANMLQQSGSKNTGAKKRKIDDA
# In short: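 RECQ1T1 50 nM; forked duplex (20 bp + 30-nt ss tails) 200 nM, ATP 2 mM final; pH 8.0, 2 mM MgCl2, 2.5 ug/ml poly(dI-dC); 15 min compound preincubation; discontinuous kinetic read over 2 h at RT.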
# [4] = target: RecQ-like DNA helicase BLM (Homo sapiens) (UniProt P54132); assay: qHTS Validation Assay for Inhibitors of Bloom's syndrome helicase (BLM) (AID 2364)
# RecQ-like DNA helicase BLM (Homo sapiens), sequence (P54132 whole entry, looked up): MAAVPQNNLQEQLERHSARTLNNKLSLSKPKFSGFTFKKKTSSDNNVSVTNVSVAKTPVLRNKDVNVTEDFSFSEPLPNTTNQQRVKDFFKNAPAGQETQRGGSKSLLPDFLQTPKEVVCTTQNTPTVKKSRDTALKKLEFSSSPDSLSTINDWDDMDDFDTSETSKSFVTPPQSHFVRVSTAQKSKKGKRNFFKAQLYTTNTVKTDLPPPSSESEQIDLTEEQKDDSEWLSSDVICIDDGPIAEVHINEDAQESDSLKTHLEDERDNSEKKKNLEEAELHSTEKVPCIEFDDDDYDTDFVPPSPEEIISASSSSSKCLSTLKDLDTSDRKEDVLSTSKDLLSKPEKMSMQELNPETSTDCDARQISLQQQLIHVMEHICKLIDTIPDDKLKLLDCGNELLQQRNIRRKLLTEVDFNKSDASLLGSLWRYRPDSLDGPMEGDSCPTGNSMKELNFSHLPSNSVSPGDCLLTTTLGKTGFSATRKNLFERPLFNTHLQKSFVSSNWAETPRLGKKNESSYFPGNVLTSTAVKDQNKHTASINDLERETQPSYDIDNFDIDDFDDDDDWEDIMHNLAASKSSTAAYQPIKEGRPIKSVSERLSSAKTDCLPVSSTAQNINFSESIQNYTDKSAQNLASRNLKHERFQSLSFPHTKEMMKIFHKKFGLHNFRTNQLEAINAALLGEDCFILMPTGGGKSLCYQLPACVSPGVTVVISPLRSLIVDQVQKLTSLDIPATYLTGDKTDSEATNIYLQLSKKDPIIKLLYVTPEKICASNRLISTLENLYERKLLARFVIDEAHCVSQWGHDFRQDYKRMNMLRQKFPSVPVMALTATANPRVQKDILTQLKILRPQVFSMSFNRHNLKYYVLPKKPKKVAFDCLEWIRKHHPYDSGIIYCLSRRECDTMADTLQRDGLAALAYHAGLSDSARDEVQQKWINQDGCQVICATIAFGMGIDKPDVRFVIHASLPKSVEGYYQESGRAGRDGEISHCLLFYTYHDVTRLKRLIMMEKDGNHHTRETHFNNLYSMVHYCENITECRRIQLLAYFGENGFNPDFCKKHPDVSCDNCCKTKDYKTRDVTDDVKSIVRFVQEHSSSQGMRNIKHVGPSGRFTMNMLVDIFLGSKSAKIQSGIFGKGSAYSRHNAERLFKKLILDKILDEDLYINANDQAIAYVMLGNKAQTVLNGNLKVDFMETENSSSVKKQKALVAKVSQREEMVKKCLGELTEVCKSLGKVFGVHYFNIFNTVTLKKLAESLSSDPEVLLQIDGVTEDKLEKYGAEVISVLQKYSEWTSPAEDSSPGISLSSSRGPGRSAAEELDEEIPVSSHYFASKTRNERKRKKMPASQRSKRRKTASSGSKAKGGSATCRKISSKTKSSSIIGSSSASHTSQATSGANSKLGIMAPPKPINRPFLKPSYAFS
# In short: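 BLM 50 nM in 25 mM Tris-HCl pH 8.0, 5 mM NaCl, 2 mM MgCl2, 1 mM DTT, 0.01% Tween-20, 2.5 ug/ml poly(dI-dC); 15 min cpd preinc, RT. Start: 200 nM forked DNA + 2 mM ATP (final). TAMRA read, 2 reads 2 h apart.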
# [5] = High Content Imaging Cell-Based qHTS for Inhibitors of the mTORC1 Signaling Pathway in MEF (Tsc2-/-, p53-/-) Cells (AID 2666);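 note: percent of cells scored positive for phospho-rpS6 Ser235/236 immunostaining by imaging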
# In short: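 Inhibition of rpS6 phosphorylation is measured by immunofluorescence imaging in empty-vector Tsc2-/-, p53-/- mouse embryonic fibroblasts after 24 hrs compound exposure at 37 degree Celsius. Results are reported as % positive cells per well.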
# [6] = High Content Imaging Cell-Based qHTS for Inhibitors of the mTORC1 Signaling Pathway in MEF Cells (AID 2667); note: potency is the fitted concentration of half-maximal effect
# In short: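 Fixed-cell imaging of phospho-S6 (Ser235/236, Alexa-488) after 24 hrs of compound treatment at 37 degree Celsius. Signal was normalized to Hoechst, and thresholds from the highest and lowest wells split cells into % active versus % non-active.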
# [7] = Cytometry Cell-Based qHTS for Inhibitors of the mTORC1 Signaling Pathway in MEF cells (AID 2668); note: potency is the fitted concentration of half-maximal effect
# In short: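 Read-out: phospho-rpS6 Ser235/236 immunofluorescence normalized to propidium iodide intensity, scored as % active cells against a rapamycin (7.5 nM) threshold. Cells: Tsc2-/-, p53-/- MEFs stably expressing WT Tsc2, compound-treated 24 hrs at 37 degree Celsius.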
# [8] = Validation screen for small molecules that induce DNA re-replication in MCF 10A normal breast cells (AID 463097); note: nearly all actives have a fitted effect of over 60% in size
# In short: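 250 MCF 10A cells/well; compound pin-transferred; 48 hr, 37 C, 5% CO2; Hoechst 40 min; imaged 405/500-530 nm. Hits = more high-intensity nuclei.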
# [9] = target: Ubiquitin carboxyl-terminal hydrolase 2 (Homo sapiens) (UniProt O75604); assay: qHTS Validation Assay for Inhibitors of Ubiquitin-specific Protease USP2a Using CHOP2 as the Reporter (AID 463106)
# In short: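 Inhibition is expressed relative to NEM as the full-inhibition control, with concentration-response curves classed by fit quality, magnitude and activity. Enzyme (USP2 core, 10nM) meets 25nM Ub-CHOP2 after compound preincubation; readings are taken at 60min.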
# [10] = target: DNA polymerase III PolC-type (Bacillus subtilis (strain 168)) (UniProt P13267); assay: qHTS Validation Assay for the Inhibitors of DNA Replication in Gram-Positive Bacteria (AID 485295);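 note: reconstituted holoenzyme with PolC plus beta clamp SSB and primase; PicoGreen fluorescence of double-stranded DNA made on primed circular M13 template; series mostly up to about 57 µM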
# DNA polymerase III PolC-type (Bacillus subtilis (strain 168)), sequence (P13267 whole entry, looked up): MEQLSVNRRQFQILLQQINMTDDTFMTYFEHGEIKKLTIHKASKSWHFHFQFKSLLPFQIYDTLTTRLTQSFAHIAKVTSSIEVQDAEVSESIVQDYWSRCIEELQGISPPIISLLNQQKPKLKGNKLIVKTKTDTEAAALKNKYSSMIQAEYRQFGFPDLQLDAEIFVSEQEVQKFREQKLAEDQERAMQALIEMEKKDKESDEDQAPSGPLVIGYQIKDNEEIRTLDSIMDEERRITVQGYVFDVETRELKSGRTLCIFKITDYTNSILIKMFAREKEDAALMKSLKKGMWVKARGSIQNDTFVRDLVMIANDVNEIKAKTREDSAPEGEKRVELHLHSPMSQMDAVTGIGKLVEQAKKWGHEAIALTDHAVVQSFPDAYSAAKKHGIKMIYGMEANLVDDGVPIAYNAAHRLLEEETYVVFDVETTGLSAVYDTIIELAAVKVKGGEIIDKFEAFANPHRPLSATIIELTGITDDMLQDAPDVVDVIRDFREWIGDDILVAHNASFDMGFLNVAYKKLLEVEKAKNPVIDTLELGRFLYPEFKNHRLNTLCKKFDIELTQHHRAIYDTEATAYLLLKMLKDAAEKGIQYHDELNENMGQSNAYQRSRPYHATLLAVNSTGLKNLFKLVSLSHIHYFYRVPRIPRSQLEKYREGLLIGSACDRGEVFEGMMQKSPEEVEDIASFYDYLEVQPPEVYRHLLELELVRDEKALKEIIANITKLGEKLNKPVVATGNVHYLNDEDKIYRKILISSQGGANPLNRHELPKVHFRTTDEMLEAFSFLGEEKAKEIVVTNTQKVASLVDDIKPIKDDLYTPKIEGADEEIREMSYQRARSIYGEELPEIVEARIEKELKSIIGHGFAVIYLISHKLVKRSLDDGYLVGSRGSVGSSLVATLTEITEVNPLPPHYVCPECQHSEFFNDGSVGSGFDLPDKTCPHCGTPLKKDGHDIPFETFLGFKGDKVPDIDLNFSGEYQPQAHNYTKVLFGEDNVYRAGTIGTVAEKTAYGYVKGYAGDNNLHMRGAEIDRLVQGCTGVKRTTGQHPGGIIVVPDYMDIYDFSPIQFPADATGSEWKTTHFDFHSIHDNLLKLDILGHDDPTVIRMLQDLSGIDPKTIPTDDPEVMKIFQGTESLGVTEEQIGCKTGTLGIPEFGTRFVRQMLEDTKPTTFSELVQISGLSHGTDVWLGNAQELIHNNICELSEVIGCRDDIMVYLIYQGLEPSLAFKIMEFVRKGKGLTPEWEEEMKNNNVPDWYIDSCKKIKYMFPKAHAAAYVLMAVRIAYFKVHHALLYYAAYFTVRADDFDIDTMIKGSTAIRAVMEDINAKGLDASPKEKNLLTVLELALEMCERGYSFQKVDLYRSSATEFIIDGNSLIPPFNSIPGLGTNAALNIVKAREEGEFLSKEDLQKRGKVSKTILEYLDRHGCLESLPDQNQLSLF
# In short: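 PicoGreen fluorescence (ex 480–485/em 535–540 nm) reports dsDNA synthesized on ssM13Gori template with dNTPs/NTPs. Enzyme: holoenzyme rebuilt from purified PolC, beta subunit, SSB and primase. Compound preincubated before substrate addition; RT throughout.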
# [11] = target: Tumor susceptibility gene 101 protein (Homo sapiens) (UniProt Q99816); assay: qHTS Validation Assay for Iinhibitors of HIV-1 Budding by Blocking the Interaction of PTAP/TSG101 (AID 485342; calls by dose curve)
# Tumor susceptibility gene 101 protein (Homo sapiens), sequence (Q99816 whole entry, looked up, the tested form may be a part): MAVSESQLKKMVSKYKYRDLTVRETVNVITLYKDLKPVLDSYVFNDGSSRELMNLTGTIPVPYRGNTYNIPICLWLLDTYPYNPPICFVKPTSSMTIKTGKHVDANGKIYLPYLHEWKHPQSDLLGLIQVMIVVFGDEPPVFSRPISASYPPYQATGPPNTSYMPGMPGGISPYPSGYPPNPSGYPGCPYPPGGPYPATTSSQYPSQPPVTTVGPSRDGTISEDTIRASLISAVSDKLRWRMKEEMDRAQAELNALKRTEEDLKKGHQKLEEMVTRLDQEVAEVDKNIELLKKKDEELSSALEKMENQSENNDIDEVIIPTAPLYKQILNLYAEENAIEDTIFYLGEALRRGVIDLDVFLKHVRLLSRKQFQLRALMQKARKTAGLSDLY
# In short: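 FP read-out: FITC-PTAP peptide, 50 nM final, binding Tsg101 binding domain, 10 uM final; 20 min r.t.; 10 mM HEPES pH 7.5, 0.15 M NaCl, 0.01% Tween 20, 3 mM EDTA, 0.1 mM TCEP.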
# [12] = qHTS Validation Assay to Find Inhibitors of Chronic Active B-Cell Receptor Signaling (AID 485345; active = well fitted curve in the direction sought with a large enough effect in the main read-out, with a control signal flat, not every such curve was filed as active)
# In short: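 TMD8 ABC-DLBCL cells with dox-inducible green luciferase–IκBα fusion and red native luciferase; compounds 46 uM–3 nM, 4 h at 37C with doxycycline in 0.5% FBS IMDM. Green/red ratio normalized to basal and 10 uM MG-132.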
# [13] = Quantitative high throughput screen for delayed death inhibitors of the malarial parasite plastid, 48 hour incubation (AID 488752); note: nearly all actives have a fitted effect of over 65% in size; note: potency is the fitted concentration of half-maximal effect
# In short: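 One-generation (48 h) growth assay: a decrease in luciferase signal from an integrated reporter in P. falciparum-infected red cells (0.1% parasitemia, 2% hematocrit) after compound exposure at 37 C indicates parasite inhibition.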
# [14] = target: Thioredoxin reductase 1, cytoplasmic (Rattus norvegicus) (UniProt O89049); assay: qHTS Assay for Substrates of Mammalian Selenoprotein Thioredoxin Reductase 1 (TrxR1) (AID 488772);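 note: series mostly up to about 57 µM; a drop in NADPH fluorescence below the no-compound background marks a TrxR1 substrate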
# In short: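 In this dual-purpose format, potential substrates are identified from the first fluorescence read after selenite addition, not from the 8-minute delta. Rat enzyme is preincubated with NADPH and then with compound at ~22 deg C.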
# [15] = Cytometric Cell-Based qHTS for Inhibitors of the mTORC1 Signaling Pathway in MEF (Tsc2-/-, p53-/-) Cells (AID 2660);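 note: Tsc2 and p53 null MEFs carrying empty vector with compound for 24 h; percent of cells above a phospho-rpS6 to PI ratio cutoff in each well; series mostly up to about 38 µM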
# In short: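 Percent of cells positive for normalized phospho-S6 staining is reported, with the cutoff set from rapamycin (7.5 nM) versus DMSO wells. Tsc2-/-, p53-/- MEFs received compound for 24 hrs.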
# [16] = target: ATP-dependent 6-phosphofructokinase (Trypanosoma brucei brucei) (UniProt O15648); assay: qHTS Validation Assay to Find Inhibitors of T. brucei phosphofructokinase (AID 485368)
# In short: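 PFK-generated ADP was measured after 45 min at room temperature using ADP-Glo. The reaction contained 0.5 mM F6P and 0.1 mM ATP.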
# [17] = Quantitative high throughput screen for delayed death inhibitors of the malarial parasite plastid, 96 hour incubation (AID 488745); note: nearly all actives have a fitted effect of over 70% in size; note: potency is the fitted concentration of half-maximal effect
# In short: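 Decreased firefly luciferase luminescence indicates inhibited growth of reporter-integrated P. falciparum after two generations (96 h, 37 C, 5% CO2). Infected erythrocytes at 0.1% parasitemia, 2% hematocrit, in Albumax-supplemented RPMI 1640.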
# [18] = target: Thioredoxin reductase 1, cytoplasmic (Rattus norvegicus) (UniProt O89049); assay: qHTS Assay for Inhibitors of Mammalian Selenoprotein Thioredoxin Reductase 1 (TrxR1) (AID 488773); settings: Potency: inhibition;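 note: drop in NADPH fluorescence over an 8 min run after selenite addition; series mostly up to about 57 µM; nearly all actives have a fitted effect of over 40% in size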
# In short: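 Inhibition is scored from the loss of NADPH fluorescence between first and last reads of an 8-min kinetic run. Selenite (400 uM) was the substrate, added after 15 min compound preincubation at room temperature.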
# [19] = target: Flap endonuclease 1 (Homo sapiens) (UniProt P39748); assay: qHTS Validation Assay for the Inhibitors of Human Flap endonuclease 1 (FEN1) (AID 488816)
# Flap endonuclease 1 (Homo sapiens), sequence (P39748 whole entry, looked up): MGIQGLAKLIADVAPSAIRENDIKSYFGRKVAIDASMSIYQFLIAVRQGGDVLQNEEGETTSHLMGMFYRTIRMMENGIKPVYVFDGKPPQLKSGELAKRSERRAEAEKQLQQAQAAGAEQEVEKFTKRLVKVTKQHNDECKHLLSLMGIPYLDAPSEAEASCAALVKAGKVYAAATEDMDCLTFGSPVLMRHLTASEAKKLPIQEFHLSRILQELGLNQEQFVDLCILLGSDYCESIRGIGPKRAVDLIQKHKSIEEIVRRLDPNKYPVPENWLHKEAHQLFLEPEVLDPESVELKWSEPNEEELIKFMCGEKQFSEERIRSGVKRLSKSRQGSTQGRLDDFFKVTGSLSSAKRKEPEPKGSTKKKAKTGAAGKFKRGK
# In short: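 Steps: add FEN1 (10 nM reagent) or buffer only; pin compounds; hold 15 min at room temperature; start with substrate, 50 nM final; read at 0 and 15 min; correct, normalize and fit a four-parameter Hill curve.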
# [20] = target: Beta-2 adrenergic receptor (Homo sapiens) (UniProt P07550); assay: qHTS validation assay of beta-arrestin-biased ligands of beta2-adrenergic receptor (AID 485366)
# Beta-2 adrenergic receptor (Homo sapiens), sequence (P07550 whole entry, looked up): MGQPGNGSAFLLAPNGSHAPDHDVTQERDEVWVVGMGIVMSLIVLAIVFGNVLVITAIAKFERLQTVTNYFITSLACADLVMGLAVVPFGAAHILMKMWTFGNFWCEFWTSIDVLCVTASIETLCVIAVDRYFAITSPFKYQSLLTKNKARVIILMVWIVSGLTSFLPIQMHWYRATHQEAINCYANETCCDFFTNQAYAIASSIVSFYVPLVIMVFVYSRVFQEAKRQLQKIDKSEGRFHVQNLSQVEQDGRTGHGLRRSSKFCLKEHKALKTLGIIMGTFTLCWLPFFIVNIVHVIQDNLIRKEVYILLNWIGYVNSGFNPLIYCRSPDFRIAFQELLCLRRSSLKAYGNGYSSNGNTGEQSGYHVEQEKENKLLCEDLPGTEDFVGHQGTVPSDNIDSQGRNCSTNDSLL
# In short: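 Screening used a titration range of up to 46 microM in a beta-arrestin recruitment Tango luciferase assay. Cells in 1% FBS medium were treated 18 hr at 37 degrees C, and luminescence was normalized to %Activity.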
Compound,outcome [1],Potency [2],Potency [3],Potency [4],Potency [5],Potency [6],Potency [7],Potency [8],Potency [9],Potency [10],outcome [11],Potency [12],Potency [13],outcome [14],outcome [15],Potency [16],Potency [17],Potency [18],Potency [19],outcome [20]
Cn1c(=O)c2c(ncn2C)n(C)c1=O,inactive,inactive,inactive,inactive,inactive,inactive,inactive,inactive,inactive,inactive,inactive,inactive,inactive,inactive,,,,,,
CCC1(c2ccccc2)C(=O)NCNC1=O,,inactive,inactive,inactive,,inactive,inactive,inactive,inactive,inactive,inactive,inactive,inactive,inactive,inactive,inactive,inactive,inactive,inactive,
Nc1c2c(nc3ccccc13)CCCC2,,inactive,inactive,inactive,inactive,inactive,inactive,inactive,inactive,inactive,inactive,inactive,,,inactive,inactive,,,inactive,
CC(C)NCC(O)c1ccc(O)c(O)c1 (configuration not stated),,inactive,inactive,inactive,,,13.1 µM (active),inactive,inactive,inactive,inactive,inactive,inactive,inactive,inactive,,inactive,,inactive,
NS(=O)(=O)c1cc2c(cc1Cl)NCNS2(=O)=O,,inactive,inactive,inactive,,inactive,inactive,inactive,inactive,,inactive,inactive,inactive,inactive,,,,inactive,inactive,
O=c1[nH]cc(F)c(=O)[nH]1,,inactive,inactive,inactive,,inactive,,inactive,inactive,,inactive,inactive,,inactive,,,,,,inactive
CCCNCC(O)COc1ccccc1C(=O)CCc1ccccc1 (configuration not stated),,inactive,inactive,inactive,inactive,16.5 µM (active),,inactive,inactive,inactive,inactive,,2.33 µM (active),inactive,inactive,inactive,2.62 µM (active),,inactive,
CN(C)CCOC(c1ccccc1)c1ccccc1,,inactive,inactive,inactive,,inactive,,inactive,inactive,,inactive,inactive,inactive,inactive,inactive,,,inactive,inactive,inactive
Cn1c(=O)c2[nH]cnc2n(C)c1=O,,inactive,inactive,inactive,,inactive,inactive,inactive,inactive,,inactive,,inactive,inactive,inactive,,,inactive,inactive,inactive
COc1ccc2c(c1)c(CC(=O)O)c(C)n2C(=O)c1ccc(Cl)cc1,inactive,inactive,inactive,inactive,inactive,inactive,,inactive,inactive,,inactive,inactive,inactive,inactive,inactive,inactive,,,inactive,
CC(CCc1ccc(O)cc1)NCCc1ccc(O)c(O)c1 (configuration not stated),,inactive,inactive,inactive,inactive,inactive,inactive,,inactive,,inactive,inactive,13.1 µM (active),inactive,,inactive,,,inactive,
O=c1c(-c2ccc(O)cc2)coc2cc(O)cc(O)c12,inactive,,inactive,,inactive,inactive,inactive,inactive,inactive,,inactive,,,inactive,inactive,inactive,,,inactive,inactive
CNCCCC12CCC(c3ccccc31)c1ccccc12,,inactive,inactive,inactive,,0.521 µM (active),,inactive,inactive,,inactive,,inactive,inactive,,inactive,,,inactive,inactive
Clc1ccc(C(c2ccccc2Cl)C(Cl)Cl)cc1 (configuration not stated),,inactive,inactive,,,inactive,inactive,inactive,inactive,inactive,inactive,inactive,inactive,inactive,,,,,inactive,
Nc1nnc(-c2cccc(Cl)c2Cl)c(N)n1,,inactive,inactive,,inactive,inactive,inactive,inactive,inactive,inactive,inactive,inactive,inactive,,,inactive,,,inactive,
Cc1ccccc1N1C(=O)c2cc(S(N)(=O)=O)c(Cl)cc2NC1C (configuration not stated),,inactive,inactive,,inactive,inactive,inactive,inactive,inactive,,inactive,inactive,inactive,inactive,,inactive,,inactive,inactive,inactive
Cc1cc(C(C)(C)C)c(O)c(C)c1CC1=NCCN1,,inactive,inactive,,inactive,inactive,inactive,inactive,inactive,,inactive,inactive,inactive,inactive,,inactive,inactive,,inactive,
